From PubChem BioAssay (EPA / NIEHS)
Inconclusive results are not listed. The source made the active and inactive calls. Rule for the calls, unless noted: active = hit-call score of the fitted dose curve at least 0.9, where 1 is the maximum; inactive = score below 0.9.

Assays:
[1] = CCTE_Padilla_ZF_Score.General: CCTE's 144 Hour Post-fertilization zebrafish Assay Score for General Malformation, Padilla Lab (AID 2284411)
Procedure, shortened: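 Wild-type zebrafish embryos were plated singly at 6-8 hpf in 10% Hanks' and exposed in sealed wells at 26C until rinsed on 5 dpf. At 6 dpf two blinded assessors scored mortality, hatching and malformations by stereomicroscopy; gain-of-signal versus DMSO.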

TTR (gene 7276) = assay: CCTE_GLTED_hTTR_0.5uM: CCTE's human Transthyretin (hTTR) Inhibition Assay, with 0.5uM TTR, Great Lakes Toxicology and Ecology Division (GLTED) Lab (AID 2284320)
Procedure, shortened: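 Cell-free displacement assay in which human TTR at 0.5 uM was incubated with test chemical for 2 h. Displacement of the ANSA probe was read by fluorescence at 380 nm excitation/475 nm emission. Loss of signal was fitted in the positive direction versus DMSO.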

[2] = CCTE_Padilla_ZF_Score.Craniofacial: CCTE's 144 Hour Post-fertilization zebrafish Assay Score for Craniofacial Malformation, Padilla Lab (AID 2284405)
Procedure, shortened: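 Wild-type zebrafish embryos (with chorions), one per well in 10% Hanks', were dosed at 6–8 hpf in sealed plates and kept at 26C. They were rinsed at 5 dpf. At 6 dpf two blinded assessors scored craniofacial malformations by brightfield stereomicroscopy.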

[3] = CCTE_Padilla_ZF_Score.Swim_bladder: CCTE's 144 Hour Post-fertilization zebrafish Assay Score for Swim Bladder Malformation, Padilla Lab (AID 2284408)
Procedure, shortened: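 Wild-type zebrafish embryos, one per well in 10% Hanks', dosed at 6–8 hpf, sealed, reared at 26C and rinsed at 5 dpf. Blinded assessors scored uninflated swim bladder by stereomicroscopy at 6 dpf, relative to DMSO.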

[4] = CCTE_Padilla_ZF_Score.Position: CCTE's 144 Hour Post-fertilization zebrafish Assay Score for Position, Padilla Lab (AID 2284409)
Procedure, shortened: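 Wild-type zebrafish embryos (with chorions) exposed singly from 6–8 hpf in sealed wells of Hanks' solution at 26C, rinsed at 5 dpf. At 6 dpf, blinded assessors scored abnormal water-column position by brightfield stereomicroscopy, relative to DMSO.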

[5] = CCTE_Padilla_ZF_Score.Living: CCTE's 144 Hour Post-fertilization zebrafish Assay Score for Viability, Padilla Lab (AID 2284410);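 note: larval death at 6 dpf judged by absent heartbeat or coagulation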
Procedure, shortened: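 Wild-type zebrafish embryos were exposed singly from 6–8 hpf in sealed wells of Hanks' solution at 26C, then rinsed at 5 dpf. At 6 dpf, blinded assessors scored mortality (no heartbeat or coagulation) by stereomicroscopy, fitted against DMSO.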

[6] = CCTE_Padilla_ZF_Score.Tail: CCTE's 144 Hour Post-fertilization zebrafish Assay Score for Tail Malformation, Padilla Lab (AID 2284414)
Procedure, shortened: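 Wild-type zebrafish embryos, one per well in 200 uL 10% Hanks', dosed at 6-8 hpf, sealed, and kept at 26 C on a 14:10 h light cycle. Chemical was rinsed out at 5 dpf. Blinded brightfield scoring of tail defects followed at 6 dpf.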

[7] = CCTE_Padilla_ZF_Score.Blood_pooling: CCTE's 144 Hour Post-fertilization zebrafish Assay Score for Blood Pooling, Padilla Lab (AID 2284415)
Procedure, shortened: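 Wild-type outbred zebrafish embryos, one per well in 10% Hanks', exposed from 6–8 hpf in sealed plates at 26C on 14:10 h light:dark, rinsed at 5 dpf. Blinded stereomicroscope scoring of blood pooling at 6 dpf; gain-of-signal versus DMSO.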

[8] = CCTE_Mundy_HCI_iCellGluta_NOG_NeuronCount: CCTE's Neurite Outgrowth Assay in iCellGluta cells for Neuron Count, Mundy Lab (AID 2284340; active = hit-call score of the fitted dose curve at least 0.9, where 1 is the maximum;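 note: cells fixed about 48 h after compound addition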)
Procedure, shortened: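 Neuron count read by automated high-content imaging of Hoechst 33342 and betaIII-tubulin/Alexa Fluor-488 labelling in human iPSC glutamatergic neurons. Activity fitted relative to DMSO.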

[9] = CCTE_Mundy_HCI_iCellGluta_NOG_NeuriteCount: CCTE's Neurite Outgrowth Assay in iCellGluta cells for Neurite Count, Mundy Lab (AID 2284342; active = hit-call score of the fitted dose curve at least 0.9, where 1 is the maximum;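 note: chemical exposure about 48 hours starting 2 hours after plating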)
[10] = Tanguay_ZF_120hpf_MO24: Oregon State University Tanguay Lab 24 Hour Post-fertilization zebrafish Assay for Mortality (AID 2284389)
Procedure, shortened: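 Dechorionated wild-type zebrafish embryos, 1 per well, statically exposed from 6 hpf at 28C, 0.64% DMSO final. Mortality scored as binary present/absent at 24 hpf by brightfield microscopy, relative to DMSO.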

[11] = Tanguay_ZF_120hpf_AXIS: Oregon State University Tanguay Lab 120 Hour Post-fertilization zebrafish Assay for Axial Malformation (AID 2284398)
Procedure, shortened: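 Dechorionated 5D wild-type zebrafish embryos exposed statically, one per well, from 6 to 120 hpf at 28C, 0.64% DMSO. Axial malformation scored as present/absent by brightfield microscopy at 120 hpf; dead embryos not scored.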

[12] = Tanguay_ZF_120hpf_MORT: Oregon State University Tanguay Lab 120 Hour Post-fertilization zebrafish Assay for Mortality (AID 2284399)
Procedure, shortened: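 Dechorionated wild-type Tropical 5D zebrafish embryos, one per well from 6 hpf, static exposure to 120 hpf at 28C in sealed dark plates, 0.64% DMSO final. Mortality scored as binary by brightfield at 24 and 120 hpf.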

[13] = Tanguay_ZF_120hpf_EDEM: Oregon State University Tanguay Lab 120 Hour Post-fertilization zebrafish Assay for Edema Malformation (AID 2284400)
Procedure, shortened: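 Dechorionated Tropical 5D wild-type embryos, one per well, statically exposed from 6 to 120 hpf at 28C in 0.64% DMSO. Edema scored present/absent by brightfield microscopy at 120 hpf; dead embryos not scored; fit versus DMSO.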

SERPINA7 (gene 6906) = assay: CCTE_GLTED_hTBG: CCTE's human Thyroxine-binding Globulin (TBG) Inhibition Assay, Great Lakes Toxicology and Ecology Division (GLTED) Lab (AID 2284343; active = hit-call score of the fitted dose curve at least 0.9, where 1 is the maximum;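 note: active chemicals lower fluorescence versus DMSO baseline by displacing probe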)
Procedure, shortened: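 Cell-free binding assay in which human TBG is incubated with test chemical for 2 hours and displacement of the fluorescent probe ANSA is read at 380 nm excitation/475 nm emission. Activity is fitted against DMSO as the negative control.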

[14] = CCTE_Padilla_ZF_Score.Edema: CCTE's 144 Hour Post-fertilization zebrafish Assay Score for Edema Malformation, Padilla Lab (AID 2284406)
Procedure, shortened: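 Wild-type zebrafish embryos, one per well in Hanks' solution, dosed at 6-8 hpf, sealed and reared at 26C on a 14:10 h cycle; rinsed on 5 dpf. At 6 dpf, blinded assessors scored edema by stereomicroscopy.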

Measured: AC50

c1ccc(C[P+](c2ccccc2)(c2ccccc2)c2ccccc2)cc1
inactive: [1]

O=C(Cl)C(F)(F)C(F)(F)C(F)(F)C(F)(F)C(F)(F)C(F)(F)C(F)(F)F
active: TTR (gene 7276) 0.599 µM
inactive: [2] | [3] | [4] | [5] | [1] | [6] | [7]

OCCCC(F)(F)C(F)(F)C(F)(F)C(F)(F)C(F)(F)C(F)(F)C(F)(F)C(F)(F)F
not listed: TTR (gene 7276) | SERPINA7 (gene 6906) | [14]
inactive: all other assays above

NC(O)(C(F)(F)F)C(F)(F)F
active: [1] 85 µM
not listed: TTR (gene 7276) | SERPINA7 (gene 6906) | [14]
inactive: all other assays above

NCC(F)(F)C(F)(F)C(F)(F)C(F)(F)C(F)(F)C(F)(F)C(F)(F)C(F)(F)F
active: [5] 32.4 µM
inactive: [2] | [3] | [4] | [1] | [6] | [7]

C=C(C)C(=O)OCC(F)(F)C(F)(F)C(F)(F)C(F)F
active: TTR (gene 7276) 19 µM
inactive: [2] | [3] | [4] | [5] | [1] | [6] | [7]

CN1CN(C)CN(C)C1
inactive: [1]

Nc1cc([N+](=O)[O-])cc(Cl)c1O
inactive: [1]

OCC(O)CC(F)(F)C(F)(F)C(F)(F)C(F)(F)C(F)(F)C(F)(F)C(F)(F)C(F)(F)F (centres undefined)
inactive: [10] | [12] | [6] | [7]
active: [11] 6.61 µM | [13] 5.23 µM | [2] 15.7 µM | [3] 6.73 µM | [4] 17.6 µM | [5] 17.7 µM | [1] 11.8 µM

O=C(O)C(F)(F)C(F)(F)C(F)(F)C(=O)O
not listed: TTR (gene 7276) | [8] | [9] | SERPINA7 (gene 6906) | [14]
inactive: all other assays above

C[Si](Cl)(Cl)CCC(F)(F)C(F)(F)C(F)(F)C(F)(F)C(F)(F)C(F)(F)F
not listed: TTR (gene 7276) | [8] | [9] | SERPINA7 (gene 6906) | [14]
inactive: all other assays above

CO[Si](C)(CCC(F)(F)C(F)(F)C(F)(F)C(F)(F)C(F)(F)C(F)(F)F)OC
not listed: TTR (gene 7276) | [8] | [9] | SERPINA7 (gene 6906) | [14]
inactive: all other assays above

CCc1cc(Cc2cc(CC)c(N)c(CC)c2)cc(CC)c1N
active: SERPINA7 (gene 6906) 8.5 µM

CCC(Cc1c(I)cc(I)c(N)c1I)C(=O)O (centres undefined)
active: SERPINA7 (gene 6906) 43.1 µM

NC(=O)C(F)(F)C(F)(F)C(F)(F)F
not listed: TTR (gene 7276) | [8] | [9] | SERPINA7 (gene 6906)
inactive: all other assays above

CN(C(=O)C(F)(F)C(F)(F)C(F)(F)F)[Si](C)(C)C
not listed: TTR (gene 7276) | [8] | [9] | SERPINA7 (gene 6906) | [14]
inactive: all other assays above

OCCCCC(F)(F)C(F)(F)C(F)(F)C(F)(F)F
active: [2] 39.4 µM | [3] 30.6 µM | [4] 34.1 µM | [5] 88.8 µM | [1] 21 µM
not listed: TTR (gene 7276) | SERPINA7 (gene 6906) | [14]
inactive: all other assays above
